The record followed here is paper PMC5700166.

Test in all cases: protein-binding microarray (PBM); PBM: ~300 nM protein, 6 mM HEPES pH 7.8, 80 mM KCl, 0.5 mM EDTA, 0.5 mM EGTA, 6% glycerol, 35 ng/ul poly-dIdC, 1% milk, 1 h, room temperature; Ap Aiptasia and Nv Nematostella (sea anemones) / Co Capsaspora / Aq Amphimedon (sponge) / Dm Drosophila / Hu human; RHD is the Rel homology domain; high values mean tight binding
What all share (details): dsDNA, one strand shown

One experiment concerns the target T1, GST-Ap-NF-kB RHD (Exaiptasia pallida (Aiptasia), UniProt A0A913YAJ5 2-422).
T1 sequence: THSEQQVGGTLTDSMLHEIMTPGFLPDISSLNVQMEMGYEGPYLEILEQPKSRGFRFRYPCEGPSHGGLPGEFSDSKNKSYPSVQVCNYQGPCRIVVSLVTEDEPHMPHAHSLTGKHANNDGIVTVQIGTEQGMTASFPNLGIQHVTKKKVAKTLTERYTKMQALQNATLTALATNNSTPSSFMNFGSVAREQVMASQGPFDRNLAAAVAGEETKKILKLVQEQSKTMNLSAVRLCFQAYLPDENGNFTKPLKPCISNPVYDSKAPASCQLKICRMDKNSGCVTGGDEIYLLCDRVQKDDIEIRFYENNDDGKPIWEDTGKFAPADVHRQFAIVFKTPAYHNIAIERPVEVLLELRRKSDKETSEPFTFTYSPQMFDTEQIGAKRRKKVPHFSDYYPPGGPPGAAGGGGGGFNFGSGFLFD

The target of experiment [1] is T2, GST-Nv-NF-kB (Cys allele) (Nematostella vectensis, UniProt E5G601 2-411).
T2 sequence: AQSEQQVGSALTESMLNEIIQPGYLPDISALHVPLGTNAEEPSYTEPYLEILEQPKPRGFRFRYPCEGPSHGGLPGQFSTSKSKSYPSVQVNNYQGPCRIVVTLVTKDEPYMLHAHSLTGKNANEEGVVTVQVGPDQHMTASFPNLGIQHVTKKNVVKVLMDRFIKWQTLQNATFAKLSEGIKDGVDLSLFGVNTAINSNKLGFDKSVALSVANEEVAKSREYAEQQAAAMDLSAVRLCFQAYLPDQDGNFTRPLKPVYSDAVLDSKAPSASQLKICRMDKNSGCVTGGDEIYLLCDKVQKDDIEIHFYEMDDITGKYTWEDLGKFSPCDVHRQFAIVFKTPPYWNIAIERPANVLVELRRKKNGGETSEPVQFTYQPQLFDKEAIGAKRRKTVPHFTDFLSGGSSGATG

Another experiment addresses T3, GST-Co-NF-kB (Capsaspora owczarzaki, UniProt F1ARL5 200-546).
T3 sequence: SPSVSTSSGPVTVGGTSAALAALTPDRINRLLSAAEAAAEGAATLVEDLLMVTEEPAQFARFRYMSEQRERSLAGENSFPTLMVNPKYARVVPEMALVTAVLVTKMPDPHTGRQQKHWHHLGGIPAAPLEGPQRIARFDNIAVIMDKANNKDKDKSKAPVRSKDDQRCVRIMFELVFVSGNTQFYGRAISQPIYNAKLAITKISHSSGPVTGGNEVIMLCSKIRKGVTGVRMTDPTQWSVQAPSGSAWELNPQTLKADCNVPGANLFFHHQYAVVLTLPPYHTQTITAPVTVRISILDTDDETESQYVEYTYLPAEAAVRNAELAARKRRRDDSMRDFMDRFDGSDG

A further experiment deals with T4, GST-Dm-Relish (Drosophila melanogaster, UniProt Q94527 99-473).
T4 sequence: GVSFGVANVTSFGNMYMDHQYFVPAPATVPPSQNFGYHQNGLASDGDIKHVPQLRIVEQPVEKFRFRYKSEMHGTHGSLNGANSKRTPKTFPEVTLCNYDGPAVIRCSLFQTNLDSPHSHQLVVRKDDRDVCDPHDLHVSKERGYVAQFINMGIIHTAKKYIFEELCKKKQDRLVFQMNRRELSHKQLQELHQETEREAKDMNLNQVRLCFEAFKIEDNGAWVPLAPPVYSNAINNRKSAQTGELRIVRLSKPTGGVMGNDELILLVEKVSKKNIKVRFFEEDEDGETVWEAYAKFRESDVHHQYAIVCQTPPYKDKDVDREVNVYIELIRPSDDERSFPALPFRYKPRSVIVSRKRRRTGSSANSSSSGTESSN

For the next experiment, the target named is T5, GST-Aq-NF-kB (Amphimedon queenslandica, UniProt A9Y5G7 2-389).
T5 sequence: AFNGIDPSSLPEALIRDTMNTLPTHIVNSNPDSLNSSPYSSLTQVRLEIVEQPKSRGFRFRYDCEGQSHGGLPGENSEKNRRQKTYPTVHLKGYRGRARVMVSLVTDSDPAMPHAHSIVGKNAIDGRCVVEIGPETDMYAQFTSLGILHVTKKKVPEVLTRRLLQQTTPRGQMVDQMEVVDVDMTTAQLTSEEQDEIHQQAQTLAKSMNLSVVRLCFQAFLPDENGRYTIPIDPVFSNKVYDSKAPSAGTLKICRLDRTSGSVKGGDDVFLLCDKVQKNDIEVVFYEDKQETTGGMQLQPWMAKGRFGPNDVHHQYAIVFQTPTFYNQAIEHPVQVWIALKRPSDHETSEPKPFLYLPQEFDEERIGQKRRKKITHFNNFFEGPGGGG

As to “CCGATTAACATCAGGAGACTCCCTGATGTTAATCGGGTCTTGATTCGCTTGACGCTGCTG”, the binding signal in the experiment with GST-Ap-NF-kB RHD was determined as 2.16 z-score; in experiment [1], 2.35 z-score; in the experiment with GST-Co-NF-kB, 1.37 z-score; in the experiment with GST-Dm-Relish, 1.79 z-score; with GST-Aq-NF-kB, 5.19 z-score.
For “CCGATTAACATCAAGTGTTTCCCTGATGTTAATCGGGTCTTGATTCGCTTGACGCTGCTG”, the binding signal came to 2.2 z-score in the experiment with GST-Ap-NF-kB RHD; 3.22 z-score in experiment [1]; 3.78 z-score in the experiment with GST-Co-NF-kB; 4.7 z-score with GST-Dm-Relish; 3.79 z-score with GST-Aq-NF-kB.
As to “CCGATTAACATCACGGGAATGCCTGATGTTAATCGGGTCTTGATTCGCTTGACGCTGCTG”, the binding signal came out at 1.93 z-score in the experiment with GST-Ap-NF-kB RHD; 2.46 z-score in experiment [1]; 1.56 z-score in the experiment with GST-Co-NF-kB; 3.11 z-score in the experiment with GST-Dm-Relish; 3.8 z-score with GST-Aq-NF-kB.
As for “CCGATTAACATCACACATTTCCCTGATGTTAATCGGGTCTTGATTCGCTTGACGCTGCTG”, the binding signal in the experiment with GST-Ap-NF-kB RHD was found to be 2.78 z-score; in experiment [1], 4.57 z-score; with GST-Co-NF-kB, 4.08 z-score; in the experiment with GST-Dm-Relish, 1.1 z-score; with GST-Aq-NF-kB, 3.88 z-score.
As to “CCGATTAACATCAACTCCCCCCATGATGTTAATCGGGTCTTGATTCGCTTGACGCTGCTG”, the binding signal with GST-Ap-NF-kB RHD is 5.39 z-score; in experiment [1], 4.1 z-score; with GST-Co-NF-kB it was 6.49 z-score; in the experiment with GST-Dm-Relish, 4.31 z-score; with GST-Aq-NF-kB it was 4.72 z-score.
On to “CCGATTAACATCAAATTCCCGTATGATGTTAATCGGGTCTTGATTCGCTTGACGCTGCTG”, for which the binding signal with GST-Ap-NF-kB RHD amounted to 2.44 z-score; in experiment [1], 4.38 z-score; with GST-Co-NF-kB, 2.65 z-score; with GST-Dm-Relish it was 3.19 z-score; in the experiment with GST-Aq-NF-kB it was 3.72 z-score.
With “CCGATTAACATCAGGGGTCCCCATGATGTTAATCGGGTCTTGATTCGCTTGACGCTGCTG”, the binding signal with GST-Ap-NF-kB RHD stood at 4.7 z-score; in experiment [1], 2.57 z-score; with GST-Co-NF-kB it was 1.99 z-score; in the experiment with GST-Dm-Relish, 7.31 z-score; in the experiment with GST-Aq-NF-kB it was 3.6 z-score.
Taken in the same sequence, the figures for “CCGATTAACATCAAGGGGGGTGGTGATGTTAATCGGGTCTTGATTCGCTTGACGCTGCTG” were 3.51 z-score, 3.67 z-score, 3.06 z-score, 4.12 z-score and 4.15 z-score.
Taken in the same sequence, the figures for “CCGATTAACATCAAAATTCCCATTGATGTTAATCGGGTCTTGATTCGCTTGACGCTGCTG” were 3.68 z-score, 6.03 z-score, 3.56 z-score, 6.03 z-score and 4.99 z-score.
With “CCGATTAACATCATCTCCCCCCATGATGTTAATCGGGTCTTGATTCGCTTGACGCTGCTG”, the binding signal was determined as 4.75 z-score with GST-Ap-NF-kB RHD; 2.53 z-score in experiment [1]; 8 z-score with GST-Co-NF-kB; 2.29 z-score with GST-Dm-Relish; 4.57 z-score in the experiment with GST-Aq-NF-kB.
Taken in the same sequence, the figures for “CCGATTAACATCACGTTATTCCCTGATGTTAATCGGGTCTTGATTCGCTTGACGCTGCTG” were 2.79 z-score, 2.96 z-score, 2.74 z-score, 4.77 z-score and 2.9 z-score.
Regarding “CCGATTAACATCAGATTTTTCCCTGATGTTAATCGGGTCTTGATTCGCTTGACGCTGCTG”, the binding signal with GST-Ap-NF-kB RHD is 3.33 z-score; in experiment [1] it was 5.35 z-score; in the experiment with GST-Co-NF-kB, 5.52 z-score; with GST-Dm-Relish, 1.54 z-score; with GST-Aq-NF-kB, 5.5 z-score.
Taken in the same sequence, the figures for “CCGATTAACATCAATATAGTCCCTGATGTTAATCGGGTCTTGATTCGCTTGACGCTGCTG” were 5.51 z-score, 4.77 z-score, 1.15 z-score, 1.16 z-score and 3.69 z-score.
Taken in the same sequence, the figures for “CCGATTAACATCAGGGGTTACCCTGATGTTAATCGGGTCTTGATTCGCTTGACGCTGCTG” were 6.28 z-score, 5.58 z-score, 4.23 z-score, 8.84 z-score and 7.71 z-score.
“CCGATTAACATCAAGTATTCCCATGATGTTAATCGGGTCTTGATTCGCTTGACGCTGCTG”: the binding signal in the experiment with GST-Ap-NF-kB RHD came to 2.44 z-score; in experiment [1], 2.26 z-score; with GST-Co-NF-kB, 3.57 z-score; with GST-Dm-Relish it was 2 z-score; in the experiment with GST-Aq-NF-kB, 1.85 z-score.
Taken in the same sequence, the figures for “CCGATTAACATCAGGGGATGGGATGATGTTAATCGGGTCTTGATTCGCTTGACGCTGCTG” were 3.51 z-score, 3.51 z-score, 2.16 z-score, 1.4 z-score and 2.91 z-score.
Taken in the same sequence, the figures for “CCGATTAACATCAAGCATCCCCCTGATGTTAATCGGGTCTTGATTCGCTTGACGCTGCTG” were 4.92 z-score, 5.03 z-score, 4.28 z-score, 3.89 z-score and 4.87 z-score.
